The text below walks through data of PubChem BioAssay.

A short description of test [1]: HUVEC growth inhibition – cell-based, human, primary screen (AID 575;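 active = viability at or below 30% in both replicate assays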;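 also: 100% = median of untreated cell wells with 0.1% DMSO on each plate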). The note with it: HUVEC proliferation, CellTiter-Glo luminescence, 72 h; at 10 µM; stronger effect = lower value.
Test [2] in a line: growth inhibitors of H69AR lung tumor, primary screen, human, duplicate replicates (AID 580;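 active = viability at or under a set limit in both replicates, limit being median viability minus 3 SD, cut at about 48% in these data, passing the limit was not always enough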;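 also: 100% = mean luminescence of untreated wells and 0% = no signal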). The conditions noted are these: H69AR lung tumor cells viability, ATP luminescence, 72 h; at 10 µM; stronger effect = lower value.
Test [3] in a line: reversal of MRP1-mediated doxorubicin resistance, pilot screen, H69AR cells, doxorubicin co-treatment (AID 601;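 active = viability loss from added drug above about 55%, and viability with drug at most 40%, in both replicates, limit read from the data, passing the limit was not always enough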). The conditions noted are these: CellTiter-Glo, 72 h, at 10 µM; for differential viability (reversal): stronger effect = higher value.
The nature of test [4]: 384-well plate pilot, post-Golgi transport modulator project, inhibition of yeast transport mutant growth (AID 636; in the data active = inhibition above about 31%). The note with it: absorbance 615 nm, about 18 h, stronger effect = higher value.
The nature of test [5]: growth suppression of yeast trafficking mutant, preliminary HTS, modulators of trafficking downstream of Golgi apparatus project, 1536-format plate, OD 615 nm (AID 637). The conditions noted are these: yeast transport mutant growth, absorbance 615 nm, 18 h; stronger effect = higher value.
Test [6] in a line: OD615 S. cerevisiae growth inhibition, permissive medium, pilot counter-assay, permissive growth control for S. cerevisiae lifespan shortening project (AID 705;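 active = growth inhibition above 25% in both replicates, a cutoff set 3 SD above the mean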). The conditions noted are these: OD615, 24 h, at 10 µM, stronger effect = higher value.
Test [7] is described as follows: Restrictive medium S. cerevisiae growth inhibition, OD615, pilot screen of yeast lifespan reduction project, restrictive growth control (AID 706;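 active = growth inhibition above a set limit, 3 SD over mean compound inhibition, in both replicates, cut at about 43% in these data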;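 also: modified DeaD lifespan yeast strain shifted to restrictive glucose medium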). The conditions noted are these: OD615, 48 h, at 10 µM, stronger effect = higher value.
Test [8] can be described thus: viability gain of MRP-1-high H69AR cells under doxorubicin, pilot screen, MRP-1 activator project, CellTiter-Glo, duplicate (AID 807;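 active = viability increase at or above a cutoff of the median across tested compounds plus 3 SD, cut at about 8.5% in these data, passing the limit was not always enough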;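 also: compound pretreatment 18-22 h then 72 h combined with doxorubicin; 0% = doxorubicin alone and 100% = vehicle without doxorubicin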). The conditions noted are these: H69AR viability with doxorubicin, CellTiter-Glo luminescence; at 10 µM; stronger effect = higher value.
The nature of test [9]: growth suppression of beta-catenin knockout HCT116, pilot screen, human colon tumor cells (AID 823;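 active = cell viability at or below a set limit in both duplicate runs, the limit being the all-compound median minus 4 SD, cut at about 23% in these data, passing the limit was not always enough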;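 also: 0% = wells killed by 20 µM Hyamine and 100% = untreated DMSO cell wells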). The note with it: CellTiter-Glo, 60 h, at 10 µM, stronger effect = lower value.
Test [10] in a line: growth suppression of PTEN-deleted HCT116, pilot screen, cell-based, HCT116 clonal line, CellTiter-Glo (AID 824;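 active = viability at or below 27.92% in each of two runs, the all-compound median minus 4 SD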;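 also: 0% = 20 µM Hyamine control and 100% = vehicle cell control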). The note with it: 60 h, at 10 µM, stronger effect = lower value. A general note: ATP-based viability assays read luminescence as a measure of living cells.
Test [11] is described as follows: inhibitors of the yeast RAM network, pilot screen, dse1pr::URA3 reporter, 5-FOA selection (AID 869;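 active = inhibition over a set limit, the all-compound mean plus 3 SD, in both replicate runs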;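 also: 0% = DMSO wells with no growth and 100% = 10 µM 1-NA-PP1 with full growth; RAM network block rescues cells from 5-FOA so hits raise OD615 growth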). The conditions noted are these: S. cerevisiae dse1pr::URA3 5-FOA growth, OD615, 2 d; at 10 µM; stronger effect = higher value; strain carries analog-sensitive mutant Cbk1 kinase.
Test [12] is described as follows: RAM signaling pathway blockade in yeast – S. cerevisiae, Pdr1DBD-CYC8 efflux-inhibited sensitized strain, primary screen (AID 1298;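 active = RAM network inhibition above 8.4% in each of two replicates, 3 SD over the compound average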;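 also: 0% = DMSO untreated cells without growth and 100% = 10 µM 1-NA-PP1 full growth; higher means more yeast growth rescued from 5-FOA killing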). The conditions noted are these: S. cerevisiae cbk1-as DSE1-URA3 strain, 5-FOA growth OD615, 2 d; at 50 µM; stronger effect = higher value.
Where [13] appears, read: H69AR cells + 2 uM doxorubicin, measured here: viability with 2 uM doxorubicin, stronger effect = lower value.
[14] abbreviates: H69AR cells, compound alone cytotoxicity.

Inconclusive results are not listed. The source made the active and inactive calls. Rule as the data show it, unless noted: active = inhibition above about 30%; inactive = the rest.

For `CC(C(=O)Oc1ccc2c(c1)OCO2)N1C(=O)c2ccccc2C1=O` (stereo not drawn), the viability – broadly, a read-out of living cells in per cent, often relative to untreated cells – in test [1] was 79.5% (inactive); in test [2], 84.3% (inactive); in [3] (setting [13]), 94.4%; in test [3] (setting [14]), 84.3%; in test [9], 99.3% (inactive); in test [10] it was 105% (inactive). Besides, in [3] (H69AR cells + 2 uM doxorubicin), the differential viability (reversal) is -10.1% (inactive). Besides, the values for the inhibition in test [4], in test [5] and in [11] were -1.69% (inactive), 1.27% (inactive) and 1.38% (inactive), respectively. The growth inhibition was -0.745% (inactive) in test [6] and 13.1% (inactive) in test [7]. In addition, the viability increase in test [8] was -1.6% (inactive). Moreover, the RAM network inhibition in [12] was 0.12% (inactive).

For `N#C/C(C(=O)c1ccccc1)=C1/CCCN1`, the viability in test [1] is 95.8% (inactive); in test [2] it was 97.2% (inactive); in [3] (setting [13]), 91.5%; in [3] (setting [14]) it was 97.2%; in [9], 108% (inactive); in test [10], 105% (inactive). In test [3] (H69AR cells + 2 uM doxorubicin), the differential viability (reversal) is 5.69% (inactive). The inhibition (in general, the change of the read-out against control, counted positive when it falls) in test [4] is -1.04% (inactive); in test [5], 5.08% (inactive); in test [11], 1.44% (inactive). Moreover, the growth inhibition in test [6] was -10.5% (inactive); in [7], -8.62% (inactive). For the same molecule, the viability increase in [8] was 2.34% (inactive). In test [12], the RAM network inhibition is 1.34% (inactive).

On to `CCCN1CCN(C(=O)c2cn(CC(C)C)c(=O)c3cc(OC)c(OC)cc23)CC1`, for which the viability was 93.1% (inactive) in [1]; 78% (inactive) in [2]; 78.9% in [3] (setting [13]); 78% in test [3] (setting [14]); 100% (inactive) in [9]; 88.4% (inactive) in test [10]. In [3] (H69AR cells + 2 uM doxorubicin), the differential viability (reversal) is -0.945% (inactive). Besides, the figures for the inhibition in test [4], in [5] and in [11] were -4.74% (inactive), 4.92% (inactive) and 2.42% (inactive), respectively. The growth inhibition was -19.2% (inactive) in test [6] and -0.27% (inactive) in test [7]. Further, the viability increase in [8] was -2.46% (inactive). The RAM network inhibition in [12] was 2.08% (inactive).

Regarding `COC(=O)c1cccc(NC(=O)C2COc3ccccc3O2)c1C` (stereo not drawn), the viability in test [1] is 116% (inactive); in [2], 100% (inactive); in test [3] (setting [13]), 91.4%; in test [3] (setting [14]), 100%; in [9], 106% (inactive); in test [10], 99% (inactive). For the same molecule, the differential viability (reversal) in test [3] (H69AR cells + 2 uM doxorubicin) was 8.78% (inactive). In addition, the inhibition in test [4] is -1.71% (inactive); in test [5], -6.98% (inactive); in [11] it was -0.07% (inactive). Also, the growth inhibition in test [6] is -14.9% (inactive); in test [7], -21.5% (inactive). In test [8], the viability increase is 0.68% (inactive). Besides, in [12], the RAM network inhibition was 3.78% (inactive).

As to `CCn1c(CCNC(=O)c2ccc(OC)c(OC)c2)nc2ccccc21`, the viability in [1] was 103% (inactive); in test [2], 83.2% (inactive); in test [3] (setting [13]), 76.6%; in test [3] (setting [14]) it was 83.2%; in test [9] it was 102% (inactive); in test [10], 99.2% (inactive). In addition, the differential viability (reversal) in [3] (H69AR cells + 2 uM doxorubicin) is 6.54% (inactive). The inhibition in [4] is -5.92% (inactive); in test [5], -2.22% (inactive); in test [11], 1.87% (inactive). Besides, the values for the growth inhibition in test [6] and in test [7] were -10.8% (inactive) and -11.1% (inactive), respectively. In [8], the viability increase is -2.22% (inactive). For the same molecule, in test [12], the RAM network inhibition was 4.36% (inactive).

On to `Cn1ccnc1C(O)c1ccco1` (stereo not drawn), for which the viability is 101% (inactive) in test [1]; 103% (inactive) in [2]; 89.5% in test [3] (setting [13]); 103% in test [3] (setting [14]); 102% (inactive) in test [9]; 103% (inactive) in test [10]. Besides, the differential viability (reversal) in test [3] (H69AR cells + 2 uM doxorubicin) is 13.1% (inactive). The inhibition in [4] is -5.39% (inactive); in [5], 1.43% (inactive); in [11] it was 0.74% (inactive). In addition, the growth inhibition was -5.51% (inactive) in test [6] and -3.72% (inactive) in [7]. Moreover, the viability increase in test [8] was -0.09% (inactive). Moreover, the RAM network inhibition in [12] is 3.14% (inactive).

Take `COc1ccc(-c2nc(N3CCCC3)[nH]c(=O)c2C#N)cc1`: the viability is 97% (inactive) in [1]; 87.9% (inactive) in test [2]; 85.8% in test [3] (setting [13]); 87.9% in test [3] (setting [14]); 104% (inactive) in test [9]; 90.7% (inactive) in test [10]. Further, the differential viability (reversal) in test [3] (H69AR cells + 2 uM doxorubicin) is 2.17% (inactive). The inhibition in [4] is -1.45% (inactive); in [5], 0.79% (inactive); in test [11] it was 1.63% (inactive). Also, the growth inhibition is 0.51% (inactive) in test [6] and 0.48% (inactive) in test [7]. In test [8], the viability increase was -0.94% (inactive). The RAM network inhibition in test [12] is 3.39% (inactive).

On to `COc1ccc(-c2nn(-c3ccccc3)cc2/C=N/n2cnnc2)cc1OC`, for which the viability in [1] was 79.3% (inactive); in test [2], 79.8% (inactive); in [3] (setting [13]), 91%; in [3] (setting [14]), 79.8%; in test [9], 88% (inactive); in test [10], 84% (inactive). Moreover, the differential viability (reversal) in [3] (H69AR cells + 2 uM doxorubicin) was -11.2% (inactive). The inhibition in test [4] is -6.84% (inactive); in test [5], -0.63% (inactive); in [11] it was -0.92% (inactive). For the same molecule, the growth inhibition in test [6] is 2.04% (inactive); in [7], 17.4% (inactive). Also, the viability increase in test [8] is -4.33% (inactive). Also, the RAM network inhibition in [12] was -1.68% (inactive).

As for `COc1cccc(N2CCN(c3c4c(nc5ncnn35)CCC4)CC2)c1`, the viability is 68.7% (inactive) in test [1]; 86.9% (inactive) in test [2]; 76.5% in [3] (setting [13]); 86.9% in [3] (setting [14]); 77.5% (inactive) in [9]; 92.9% (inactive) in [10]. The differential viability (reversal) in test [3] (H69AR cells + 2 uM doxorubicin) is 10.4% (inactive). Besides, the inhibition is -4.55% (inactive) in [4], 8.73% (inactive) in test [5] and 0.465% (inactive) in test [11]. Besides, the growth inhibition in test [6] is -0.38% (inactive); in [7] it was 16.8% (inactive). Further, the viability increase in test [8] is -1.17% (inactive). Also, the RAM network inhibition in test [12] was 4.78% (inactive).

Regarding `CC(C)c1ccc(-c2nc(N3CCCCC3)[nH]c(=O)c2C#N)cc1`, the viability was 83.3% (inactive) in test [1]; 88.3% (inactive) in test [2]; 87.5% in [3] (setting [13]); 88.3% in [3] (setting [14]); 102% (inactive) in [9]. In addition, the differential viability (reversal) in test [3] (H69AR cells + 2 uM doxorubicin) is 0.79% (inactive). Also, the inhibition in test [4] is 0.92% (inactive); in [5], -3.49% (inactive); in test [11] it was 2.5% (inactive). Moreover, the growth inhibition is -17.7% (inactive) in test [6] and 3.37% (inactive) in [7]. The viability increase in test [8] was -2.54% (inactive). In test [12], the RAM network inhibition was 8.32% (inactive).

As for `COCCn1c(=O)[nH]c2cc(C(=O)N3CCN(c4ccccc4OC)CC3)ccc2c1=O`, the viability was 110% (inactive) in [1]; 85.8% (inactive) in [2]; 91.4% in test [3] (setting [13]); 85.8% in test [3] (setting [14]); 104% (inactive) in test [9]; 99% (inactive) in test [10]. In addition, in test [3] (H69AR cells + 2 uM doxorubicin), the differential viability (reversal) is -5.65% (inactive). The inhibition in [4] was -4.87% (inactive); in test [5], 0.32% (inactive); in [11] it was 1.2% (inactive). For the same molecule, the values for the growth inhibition in test [6] and in test [7] were -3.6% (inactive) and -7.11% (inactive), respectively. Besides, the viability increase in test [8] was -0.61% (inactive). The RAM network inhibition in test [12] is 6.96% (inactive).
